Measurements published in PubChem BioAssay (Tox21).
Results filed as inconclusive are left out. Entries that show only a call come without a potency. Activity calls are given as the source filed them. Unless noted, the call rests on the fitted dose curve; in most records, active means well fitted curve in the direction sought with a large enough effect in the repeat runs; inconclusive means weak or mixed curves; inactive means no such curve, though single readings can be large; an effect the other way counts as inactive or inconclusive.

Assays:
[1] = qHTS assay to identify small molecule antagonists of the estrogen related receptor (ERR) signaling pathway - cell viability counter screen (AID 1224818); further: potency means the concentration at half of the fitted maximal effect;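 further: viability measured after 17.5 h of compound exposure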
Method in brief: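 Multiplexed counter screen to separate cytotoxic compounds from true ERR modulators. ERR cells received DMSO-dissolved compounds after a 6 h pre-incubation, were exposed 17.5 h at 37 C, then assayed with CellTiter-Fluor fluorescence.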

[2] = qHTS assay to identify small molecule antagonists of the estrogen related receptor (ERR) signaling pathway (AID 1224819; further: nearly all actives have a fitted effect of over 50% in size; further: potency means the concentration at half of the fitted maximal effect)
Method in brief: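 Seed ERR cells 2,000/well; rest 6 h at 37 C/5% CO2; pin compounds in DMSO; incubate 18 h at 37 C; add One-Glo; wait 30 min at room temperature; measure luminescence.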

[3] = qHTS assay to identify small molecule agonists of the estrogen related receptor (ERR) signaling pathway (AID 1224820)
Method in brief: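 Cells: ERR line from NTP, 2,000/well. Pre-incubation 6 h, 37 C/5% CO2. Compound (DMSO) pin transfer, 18 h 37 C. One-Glo, 30 min RT, luminescence.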

[4] = tested on: estrogen-related receptor alpha (ERRalpha) with PGC-1alpha coactivator, human; experiment: qHTS assay to identify small molecule antagonists of the estrogen related receptor signaling pathway with the pleiotropic PPARgamma coactivator (PGC) (AID 1224821; calls by dose curve; further: nearly all actives have a fitted effect of over 50% in size; further: potency means the concentration at half of the fitted maximal effect)
Method in brief: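 Luminescent read-out (One-Glo, 30 min at room temperature) following 18 h treatment of PGC/ERR cells at 37 C with compounds delivered in DMSO. Cells had settled 6 h at 37 C/5% CO2 before dosing.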

[5] = qHTS assay to identify small molecule antagonists of the estrogen related receptor signaling pathway with the pleiotropic PPARgamma coactivator (PGC) cell viability counter screen (AID 1224822; further: potency means the concentration at half of the fitted maximal effect;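 further: viability read after 17.5 h compound exposure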)
Method in brief: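 Cells: PGC/ERR, 2,000/well, 1536-well format. Pre-incubation 6 h, 37 C/5% CO2. Compound exposure 17.5 h, 37 C. Detection: CellTiter-Fluor, 30 min, fluorescence.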

| SMILES | Potency [1] | Potency [2] | Potency [3] | Potency [4] | Potency [5] |
| --- | --- | --- | --- | --- | --- |
| CCOC(=O)c1ncn2c1[C@@H]1CCCN1C(=O)c1cc(OC)ccc1-2 | inactive | inactive | inactive | inactive | inactive |
| CN1CCc2cccc(Cl)c2CC1 | inactive | inactive | inactive | inactive | inactive |
| O=C1CCCN1CC#CCN1CCCC1 | inactive | inactive | inactive | inactive | inactive |
| C[C@H]1C2Cc3ccc(O)cc3[C@@]1(C)CCN2CC1CC1 | inactive | inactive | inactive | inactive | inactive |
| O=C1/C(=C/c2ccccc2)C[C@@]2(O)[C@H]3Cc4ccc(O)c5c4[C@@]2(CCN3CC2CC2)[C@H]1O5 | 8.74 µM (active) | 2.37 µM (active) | inactive | 2.2 µM (active) | 6.19 µM (active) |
| CCCN(CCC)C1CCc2ccc(O)cc2C1 (stereo not given) | inactive | inactive | inactive | inactive | inactive |
| COc1ccc(CNC(=O)/C=C/c2ccc3[nH]cc(CCN(C)C)c3c2)cc1 | inactive | inactive | inactive | inactive | inactive |
| CCCN(CCC)[C@@H]1CCc2cccc(O)c2C1 | inactive | inactive | inactive | inactive | inactive |
| CC(=O)NBr | inactive | inactive | inactive | inactive | inactive |
| CCCN1CCO[C@@H]2c3cc(O)ccc3OC[C@H]21 | inactive | inactive | inactive | inactive | inactive |
| COc1ccc2c(c[n+](C)c3c4cc5c(cc4ccc23)OCO5)c1OC | 18.1 µM (active) | 9.08 µM (active) | inactive | 10.6 µM (active) | 5.11 µM (active) |
| C#CCN[C@H](C)Cc1ccccc1 | inactive | inactive | inactive | inactive | inactive |
| NCCc1c[nH]c2ccc(C(N)=O)cc12 | inactive | inactive | inactive | inactive | inactive |
| COc1cc(C(O)CN)ccc1O (stereo not given) | inactive | inactive | inactive | inactive | inactive |
| COc1ccc2[nH]c3c(c2c1)CCNC3 | inactive | inactive | inactive | inactive | inactive |
| OC1CCCCC1N1CCC(c2ccccc2)CC1 (stereo not given) | inactive | inactive | inactive | inactive | inactive |
| N[C@@]1(C(=O)O)CC[C@@H](C(=O)O)C1 | inactive | inactive | inactive | inactive | inactive |
| CC(C)(O)[C@@H]1[C@H]2OC(=O)[C@@H]1[C@]1(O)C[C@H]3O[C@]34C(=O)O[C@H]2[C@]14C (tested in a mixture with another compound) | inactive | inactive | inactive | inactive | inactive |
